The text below walks through data of PubChem BioAssay AID651821 (The Scripps Research Institute Molecular Screening Center, 2012).

Among all 370,000 compounds or so, about 4,700 (1.3%) were called active. This is one part of a sample in which actives are shown more often than they occur.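 How the source made its calls: active means inhibition above the plate cutoff, the mean of all test compounds on that plate plus 3 SD (cut at about 35% in these data); inactive means the rest.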

The experiment in a line: small molecules binding CAG repeat RNA – biochemical, fluorescence, primary screen (AID 651821).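 Further: 0% = DMSO alone and 100% = 100 µM mitoxantrone as full dye displacement; higher means more dye released from RNA so lower well fluorescence.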 The settings on record: r(CAG) RNA repeat, TO-PRO-1 dye displacement fluorescence; at 3 µM; active compounds read high.
The inhibition is the drop in the measured response relative to a control, in per cent. `O=c1oc2ccccc2c(NC2CCCCC2)c1NS(=O)(=O)c1ccc(Cl)cc1`: the inhibition was 5.21% (inactive).

Regarding `Cc1ccc2c(CN3CCN(S(=O)(=O)c4ccccc4C(F)(F)F)CC3)cc(=O)oc2c1`, the inhibition was 10% (inactive).

`Cc1c(C(C)c2ccccc2O)[nH]c2ccccc12` (stereo not drawn): the inhibition is 4.84% (inactive).

Turning to `O=C(CN(c1cc(C(F)(F)F)ccc1Cl)S(=O)(=O)c1ccccc1)NCc1cccnc1`, the inhibition was -7.03% (inactive).

As for `Cc1ccc2nc(N3C(=O)C(O)=C(C(=O)c4ccco4)C3c3cccc(O)c3)sc2c1` (stereo not drawn), the inhibition is 72.6% (active).

`CCCC[C@H](C(=O)N(CC)c1ccccc1)[C@@H](O)c1ccc2ccccc2c1`: the inhibition was 4.92% (inactive).

With `CCOC(=O)c1nnn(CC(=O)Nc2cccc(F)c2)c1C(=O)OCC`, the inhibition is -2.22% (inactive).

`CN(Cc1ccccc1)CC(O)COc1ccc(CNCc2cc3ccccc3s2)cc1` (stereo not drawn): the inhibition was -2.3% (inactive).

For `CC(C)(C)CC(=O)Nc1nc(C(N)Cc2ccc(C(F)(F)F)cc2)cs1` (stereo not drawn), the inhibition is 1.66% (inactive).

As for `CC(=O)N1CCc2cc(S(=O)(=O)NCCC(=O)N3CCCC3)ccc21`, the inhibition is 0.89% (inactive).

Turning to `CCOC(=O)[C@]12CCCC3=C1N(CCC3)C(=O)[C@@H](CC(=O)N1CCSCC1)C2`, the inhibition is -0.18% (inactive).

On to `C=CCSc1nnc(N2C(=O)C(O)=C(C(=O)c3ccco3)C2c2ccc(F)cc2)s1` (stereo not drawn), for which the inhibition was 18.7% (inactive).

`Cc1ccc(-c2csc(NCCc3nc4cc(Cl)c(Cl)cc4n3CCOCCO)n2)cc1`: the inhibition was 17.1% (inactive).

Regarding `O=C(NC(=S)Nc1ccccc1C(=O)O)c1ccc(-c2ccc(Br)cc2)o1`, the inhibition was 69.5% (active).

As to `Cc1ccc(CSc2nnc(SCC(=O)NN=Cc3cc(Br)ccc3F)s2)cc1`, the inhibition is 5.78% (inactive).

As for `COc1ccc(S(=O)(=O)NC(=O)C2(C)CCN2C(=O)c2ccccc2CCc2ccccc2)cc1` (stereo not drawn), the inhibition was 43.4% (active).

With `COC(=O)C1=C(C)NC(=S)NC1c1ccc(OC)cc1` (stereo not drawn), the inhibition is 1.6% (inactive).

Turning to `CC(=O)c1ccc(Nc2nc(C(N)c3ccccc3)cs2)cc1` (stereo not drawn), the inhibition is 6.98% (inactive).

With `CC(C)c1ccc(Nc2nnc(SCC(=O)c3nnc(-c4ccccc4)o3)s2)cc1`, the inhibition is 50.7% (active).

For `Cc1cc(O)c(NC(=O)c2ccc(C)c([N+](=O)[O-])c2)cc1C`, the inhibition is 4.43% (inactive).

With `O=C(Nc1nc2ccc(Cl)cc2s1)c1cc(-c2ccc(Cl)cc2)nc2ccccc12`, the inhibition is 7.74% (inactive).

For `C=C1c2c(Cl)ccc(O)c2C(O)=C2C(=O)[C@]3(O)C(O)=C(C(N)=O)C(=O)[C@@H](N(C)C)[C@@H]3[C@@H](O)C12` (stereo partly drawn), the inhibition is 87.2% (active).

For the compound `CCCCCCC(=O)Nc1nc(C)c(-c2csc(Nc3cc(Cl)ccc3OC)n2)s1`, the inhibition was 41.8% (active).

For `O=C(COC(=O)CCCN1C(=O)c2cccc3cccc(c23)C1=O)NC1CCS(=O)(=O)C1` (stereo not drawn), the inhibition is -0.32% (inactive).

Consider `COc1ccccc1CCn1cnc(-c2ccccc2)c1C(C)C`, for which the inhibition is -1.16% (inactive).

In the case of `CC(C)=CCCC1(C)C=Cc2c(ccc3c2[nH]c2cc(O)c(C)cc23)O1` (stereo not drawn), the inhibition was 50.7% (active).

As for `NC(=O)CCN1CCN(S(=O)(=O)/C=C/c2ccccc2)CC1`, the inhibition is -0.01% (inactive).

Turning to `N#Cc1c(-c2ccccc2)cc(-c2ccccc2)nc1SCC(=O)O`, the inhibition was 55% (active).

In the case of `COCc1cc(N2CCN(C(=O)OC(C)(C)C)C[C@@H]2C)ccc1N1CCN(Cc2ccccc2)[C@H](C)C1`, the inhibition was 3.76% (inactive).

`Cc1cc(F)ccc1S(=O)(=O)Nc1ncnc2scc(-c3ccc(F)cc3)c12`: the inhibition was 40.3% (active).

For the compound `CCc1ccccc1OCC(=O)Nc1ccc(C)c(S(=O)(=O)N2CCCCCC2)c1`, the inhibition was 3.67% (inactive).

Take `COc1ccc(C(=O)C(C)OC(=O)c2cccc(S(=O)(=O)Nc3c(C)n(C)n(-c4ccccc4)c3=O)c2)cc1` (stereo not drawn): the inhibition was 7.06% (inactive).

Consider `CCC(CO)Nc1cccc2c1S(=O)(=O)N(Cc1cn(Cc3ccccc3C(F)(F)F)nn1)Cc1ccccc1O2` (stereo not drawn), for which the inhibition is 7.47% (inactive).

`COc1ccc(Cl)cc1C=CC=NNC(=O)c1ccncc1`: the inhibition was 1.27% (inactive).

Take `Cc1c(Cl)cccc1NC(=O)CC1SC(=NCC2CCCO2)NC1=O` (stereo not drawn): the inhibition was -0.81% (inactive).

Regarding `COc1ccc(F)cc1S(=O)(=O)NCC(c1ccc2c(c1)OCO2)N1CCN(C)CC1` (stereo not drawn), the inhibition was -3.68% (inactive).

For `COc1ccccc1-n1c(SCC(=O)O)nc2sc3c(c2c1=O)CCC3`, the inhibition is 5.16% (inactive).

Turning to `Nc1[nH]c(C(=O)c2ccccc2)c(-c2ccc(Cl)cc2Cl)c1C(=O)c1ccccc1`, the inhibition is 5.66% (inactive).

As for `Cc1ccc(C(=O)COC(=O)c2cccc(N3C(=O)c4c(C)nc5ccccc5c4C3=O)c2)cc1C`, the inhibition is 8.76% (inactive).

As for `Nc1ccn([C@@H]2O[C@H](C(=O)N[C@H]3CCCCNC3=O)[C@@H](O)[C@H]2O)c(=O)n1`, the inhibition is -0.39% (inactive).

With `COC(=O)[C@]12C[C@H](CC(=O)NCc3ccc(OC)c(OC)c3)C(=O)N(Cc3ccccc3)C1=C[C@H](C(C)C)O[C@@H]2C1CC1`, the inhibition is 1.35% (inactive).

On to `O=C(/C=C/c1ccc([N+](=O)[O-])o1)NNC(=O)c1ccc(F)cc1`, for which the inhibition was 7.58% (inactive).

As to `COCCN(Cc1ccccc1)C(=O)Cc1ccc(S(=O)(=O)N2CCOCC2)s1`, the inhibition was 0.74% (inactive).

In the case of `CCc1c(-c2ccccc2OC)ncn1CCc1ccccc1OC`, the inhibition was -2.09% (inactive).

On to `CCCCCN1CCCCC(NC(=O)C(C)CCC)C1=O` (stereo not drawn), for which the inhibition was -0.91% (inactive).

Consider `Cc1ccc2cc(/C=N/Nc3ccc(C(=O)O)cc3)c(Cl)nc2c1`, for which the inhibition is 41.6% (active).

As to `CC(NCC(=O)Nc1cc(Cl)cc(Cl)c1)c1ccccc1` (stereo not drawn), the inhibition is -5.58% (inactive).

As for `CCOc1ccc2sc(NS(=O)(=O)c3ccc(N)cc3)nc2c1`, the inhibition was 9.5% (inactive).

With `Cc1ccc(C)c(-n2c(SCC(=O)O)nc3sc4c(c3c2=O)CCCC4)c1`, the inhibition is 27.1% (inactive).

Take `Cc1nnc(NC(=O)Nc2ccc(Cl)c(Cl)c2)s1`: the inhibition was 41.7% (active).

Turning to `CC(=O)c1cc(-c2ccc3ccccc3c2)c(=O)n2c1CCC2`, the inhibition is 5.03% (inactive).

Take `O=C1CCCCC1C(=O)c1ccccc1` (stereo not drawn): the inhibition is -0.64% (inactive).

Consider `CC(C)[C@H]1COCCS(=O)(=O)N1Cc1ccccc1-c1cccc2c1sc1ccccc12`, for which the inhibition was 9.63% (inactive).

With `CC1=C(C(=O)N(C)C)C(c2ccccc2OC(F)F)NC(=O)N1` (stereo not drawn), the inhibition is -5.88% (inactive).

As to `O=C(NCC1COc2ccccc2O1)c1ccc(NC(=O)c2cc(F)ccc2F)cc1` (stereo not drawn), the inhibition is 4.71% (inactive).

Consider `CCOC(=O)CSc1nncc2ccc(OC)c(OC)c12`, for which the inhibition was -1.96% (inactive).

For the compound `Cc1[nH]c2ccccc2c1CC(=O)Nc1ccc(Nc2cccnc2)c(-c2cccc(Cl)c2)c1`, the inhibition is 14.1% (inactive).

As to `CCCCOCCCNC(=O)C[C@H]1C[C@@]2(C(=O)OC)C(=C[C@H](C(C)(C)C)O[C@@H]2C)N(CCc2ccc(OC)c(OC)c2)C1=O`, the inhibition was 2.98% (inactive).

For the compound `COc1ccc(CNS(=O)(=O)c2cc(Br)ccc2Br)cc1`, the inhibition was 2.67% (inactive).

As for `CCOc1ncccc1C(=O)Nc1ccc(S(=O)(=O)Nc2nc(C)cc(C)n2)cc1`, the inhibition is 16.8% (inactive).

In the case of `COC(=O)[C@H](C(C)C)N(CCCc1cn(Cc2ccccc2)nn1)S(=O)(=O)c1ccc(F)cc1Br`, the inhibition is 2.97% (inactive).

As to `COc1ccccc1-c1nnc(NC(=O)c2ccc3ncsc3c2)o1`, the inhibition is 10.6% (inactive).

Take `Cc1ccc(NC(=O)CSc2sc3c(O)cc(=O)[nH]c3c2C#N)cc1C`: the inhibition was 40.4% (active).

In the case of `COc1ccccc1C(=O)NC(CCSC)C(=O)NNC(=O)c1ccccc1C` (stereo not drawn), the inhibition was -5.48% (inactive).

With `O=c1[nH]c(-c2ccccc2)cn1C1CCN(Cc2ccc(-c3nc4ccc(F)cc4nc3-c3ccccc3)cc2)CC1`, the inhibition is 14.3% (inactive).

For `CN(C)CCCCCN(C)Cc1cc2ccccc2o1`, the inhibition was -1.3% (inactive).

Turning to `Cn1c2c(c(=O)n(C)c1=O)CN(Cc1ccco1)CN2`, the inhibition is -0.1% (inactive).

Regarding `Cc1ccnc(NS(=O)(=O)c2ccc(NC(=O)c3oc4ccccc4c3C)cc2)n1`, the inhibition was 33.1% (inactive).

For `O=C(O)C1CC=C(Cl)CC1C(=O)NCc1ccccc1` (stereo not drawn), the inhibition was 1.32% (inactive).

`CCn1c2ccccc2c2cc(NC(=O)CSc3nnc(-c4ccccc4)n3-c3ccc(C)cc3)ccc21`: the inhibition is 11.4% (inactive).

As for `O=C(O)CCn1cc(/C=C/C(=O)c2ccc(Cl)cc2)c(-c2cccc(Br)c2)n1`, the inhibition is 82.8% (active).

Take `C[C@H](C(=O)N(C)c1ccccc1)[C@@H](O)c1ccc2ccccc2c1`: the inhibition was 1.73% (inactive).

Regarding `Clc1cccc2c1C1CC2CCN1Cc1ccccc1` (stereo not drawn), the inhibition was 1.58% (inactive).

As to `CCOc1ccc(-n2c(SCC(=O)Nc3cc(C)c(NC(=O)c4ccccc4)cc3OC)nnc2-c2cccs2)cc1`, the inhibition was 10.2% (inactive).

As to `Cc1c(-c2ccccc2)n[nH]c1C(=O)N=Nc1c(O)[nH]c2ccccc12`, the inhibition is 36.8% (active).

`CN(C)CC(=O)N[C@@H]1C[C@@H]2O[C@H](CO)CC[C@@H]2O[C@@H]1CCc1ccc(C#Cc2ccccc2)cc1`: the inhibition was 2.31% (inactive).

On to `COc1ccc2[nH]c3c(C)c4cc[n+](C)cc4c(C)c3c2c1`, for which the inhibition was 39.2% (active).

For `CC(=O)C1=C(C)N(Cc2ccc(Cl)cc2)C(=S)NC1c1ccc(F)cc1` (stereo not drawn), the inhibition is 5.48% (inactive).

For `COCCCNC(=O)C[C@H]1C[C@@]2(C(=O)OC)C(=C[C@H](C(C)(C)C)O[C@@H]2C)N(Cc2ccc3c(c2)OCO3)C1=O`, the inhibition was -0.27% (inactive).

Regarding `CCOc1ccc(NC(=O)C(C)N2C(=O)c3ccccc3C2=O)cc1` (stereo not drawn), the inhibition is -4.17% (inactive).

With `COc1cc(NC(=O)C2CCCN(S(=O)(=O)c3ccc(C(C)(C)C)cc3)C2)cc(OC)c1` (stereo not drawn), the inhibition is 9.76% (inactive).

Consider `C/C=C/c1ccc(OCC(=O)NNC(=O)CN(C)S(=O)(=O)c2ccc(C)cc2)c(OC)c1`, for which the inhibition was 1.87% (inactive).

As to `CCC(C)n1[nH]c(=O)cc1N` (stereo not drawn), the inhibition is -0.11% (inactive).
